Assay outcomes deposited in PubChem BioAssay by National Center for Advancing Translational Sciences (NCATS).
ELG1 genotox = qHTS screen for small molecules that induce genotoxicity in human embryonic kidney (HEK293T) cells expressing luciferase-tagged ELG1 | AID 504466, 2011 | HEK293T ELG1-luciferase reporter, luminescence, 16 h | Potency, µM (titrated, usually from 46 µM), without a hit: at the top dose activity change, positive = activation, usual class: activators | hit rate 1.3% among 330,000; note: % of control where 0% means no effect; nearly all actives have a fitted effect of over 60% in size
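Quantitative HTS format in 1536-well plates. HEK293T ELG1-luciferase reporter cells receive test compound and are incubated 16 hr at 37 °C, 5% CO2; ONE-Glo added, 30 min room temperature, then luminescence read.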
FLuc counter = qHTS profiling assay for firefly luciferase inhibitor/activator using purifed enzyme and Km concentrations of substrates (counterscreen for miR-21 project); purified FLuc, Km substrates, luminescence inhibition; hit rate 6.9% among 360,000; AID 588342, 2011; Luciferin 4-monooxygenase (Photinus pyralis), P08659; Potency, µM (titrated, usually from 57.5 µM), without a hit: at the top dose activity change, negative = inhibition, usual class: inhibitors;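 note: plate controls were vehicle for no effect and reference inhibitor for full effect; nearly all actives have a fitted effect of over 55% in size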
Target sequence (P08659 whole entry, looked up): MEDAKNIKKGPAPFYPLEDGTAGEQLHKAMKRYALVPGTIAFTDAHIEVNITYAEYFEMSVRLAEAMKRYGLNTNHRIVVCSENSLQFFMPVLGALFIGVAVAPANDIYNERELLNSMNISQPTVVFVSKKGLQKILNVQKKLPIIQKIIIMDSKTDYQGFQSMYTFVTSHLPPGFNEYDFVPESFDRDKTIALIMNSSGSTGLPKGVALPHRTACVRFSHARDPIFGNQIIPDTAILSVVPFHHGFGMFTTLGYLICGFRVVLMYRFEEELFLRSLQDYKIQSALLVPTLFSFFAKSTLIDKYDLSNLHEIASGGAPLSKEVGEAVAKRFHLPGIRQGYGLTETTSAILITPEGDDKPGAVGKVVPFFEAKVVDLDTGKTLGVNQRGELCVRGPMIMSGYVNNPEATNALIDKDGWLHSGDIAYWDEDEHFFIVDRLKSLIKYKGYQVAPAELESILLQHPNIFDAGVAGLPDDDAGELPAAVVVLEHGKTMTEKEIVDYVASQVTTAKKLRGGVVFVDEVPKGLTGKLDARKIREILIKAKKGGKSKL
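Biochemical qHTS of compounds, final roughly 60 µM downward over six points, against 10 nM purified firefly luciferase using Km concentrations of substrates (10 uM D-luciferin, 10 uM ATP) in Tris acetate pH 7.5 buffer; luminescence output.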
NPC1 prom act = qHTS Assay for NPC1 Promoter Activators; Huh7 NPC1 promoter luciferase reporter, 24 h; Potency, µM (top dose mostly 9.22 µM), for the others: at the highest dose activation, usual class: activators; hit rate 2.4% among 320,000; AID 485313, 2010; note: % of control where 0% means no effect; nearly all actives have a fitted effect of over 60% in size
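Luciferase expression driven by the NPC1 promoter was measured in stably transfected Huh7 cells after a 24 h compound incubation, using a luciferase reagent and a luminescence read.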
SMN2 splice up = qHTS Assay for Enhancers of SMN2 Splice Variant Expression; HEK293 SMN2-luciferase splicing reporter, luminescence, 30-36 h; hit rate 2.8% among 210,000; AID 1458, 2008; Potency, µM (highest dose often 46.1 µM), without a hit: at the top dose activity change, positive = activation, hits mostly activators; note: % of control where 0% means no effect; nearly all actives have a fitted effect of over 55% in size
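HEK293 cells carry an SMN2 minigene-luciferase reporter in which exon 7 inclusion puts luciferase in frame. Cells were seeded at 2000 cells/well, attached for 10-12 hours, then exposed to compounds for 30-36 hours at 37C before ONE-Glo luminescence.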
Rab9 prom act = qHTS Assay for Rab9 Promoter Activators. Huh7 Rab9 promoter-luciferase reporter, luminescence, 24 h. Potency, µM (top dose mostly 9.22 µM), inactives show at the top dose activation, negative = inhibition, usual class: activators. hit rate 2.8% among 320,000; note: % of control where 0% means no effect; nearly all actives have a fitted effect of over 60% in size
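Cell-based reporter: Huh7 stable for Rab9 promoter-driven luciferase, plated in reduced-serum medium with 10% FBS at 1500 cells/well, compound-treated 24 h at 37 °C, luminescence read after 10 min reagent.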
KinaseGlo FLuc = Counterscreen for Luciferase (Kinase-Glo TM) Inhibition; Kinase-Glo luciferase, ATP luminescence, 8 min; Potency, µM (highest dose often 38.3 µM), without a hit: at the top dose activity change, negative = inhibition, actives largely listed as inhibitors; hit rate 0.28% among 200,000; AID 1379, 2008; note: % is set by controls: 0 for no effect and ±100 for the full control effect; nearly all actives have a fitted effect of over 60% in size
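Inhibition of Kinase-Glo luciferase light generation was assessed at 10 uM ATP in pH 7.2 imidazole buffer, with luminescence measured after eight minutes at ambient temperature.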
* marks the source's active call; other numbers are inactive results; ? = inconclusive; nt = no result shown; [ ] = another dose, or the depositor's remark. The list is not random: actives were taken first. Their share in the collection is about 7.3%. Calls come from the whole dose curve; as a rule, active = well fitted curve in the direction sought with a large enough effect; inconclusive = small, poorly fitted or top-dose-only effect, or another doubt; inactive = no such curve, though single readings can be large; an effect the other way counts as inactive or inconclusive. Potency is the fitted concentration of half-maximal effect.

SMILES	ELG1 genotox	FLuc counter	NPC1 prom act	SMN2 splice up	Rab9 prom act	KinaseGlo FLuc
COc1cc(C(=O)Nc2ccc(NC(=O)c3ccco3)nc2)cc(OC)c1OC	0%	0%	-2%	9%	9%	0%
CC(C)CN(C(=O)c1ccc(=O)n(C)n1)c1nc2ccccc2s1	4%	-17%	22%	20µM*	26%	-2%
N#Cc1cc(C(=O)c2cc(Cl)ccc2O)cn(CC2CCCO2)c1=O (stereo not drawn)	-1%	1%	-5%	8%	0%	0%
CC(=O)Nc1ccc(NC(=O)/C=C/c2ccc3c(c2)OCO3)cc1	9%	?	13%	9%	19%	1%
COc1cc(-c2noc(-c3ccccc3C(=O)NCc3ccco3)n2)cc(OC)c1OC	-20%	-2%	0%	30%	-5%	1%
CCN(CC)c1nc(-c2ccc(C(C)(C)C)cc2)nc2ccccc12	nt	5.4µM*	nt	?	nt	nt
CCc1ccc(C(=O)Nc2ccc3nc(C)ccc3c2)cc1	?	5.4µM*	3.5µM*	nt	2.8µM*	nt
N#CC1=C(N)Oc2c(ccc3ccccc23)C1c1cccs1 (stereo not drawn)	18µM*	?	-3%	17%	-12%	-1%
COc1c(O)ccc(/C=C(\C#N)c2nc3ccccc3[nH]2)c1[N+](=O)[O-]	1%	27µM*	6%	18%	12%	-2%
c1ccc(-c2noc(-c3cccnc3)n2)nc1	5.2µM*	13µM*	2.8µM*	11µM*	2µM*	?
COc1ccc(-n2cnc3cc(N)ccc32)cc1	?	?	26%	14µM*	20%	-2%
COc1cc(OC)cc(C(=O)Nc2cccc3cccnc23)c1	-6%	?	-5%	nt	-5%	nt
CC(=O)Nc1ccc(S(=O)(=O)N2CCC(N3CCN(Cc4ccc(C)cc4)C(=O)C3=O)CC2)cc1	nt	-2%	nt	nt	nt	nt
N#Cc1cccc(Nc2ncnc3c2cnn3-c2cccc(Cl)c2)c1	nt	-17%	nt	nt	nt	nt
O=[N+]([O-])c1ccccc1/C=N/OCc1ccccc1	?	11µM*	4µM*	nt	?	nt
O=C(O)c1ccc2c(c1)C(=O)/C(=C\c1ccco1)C2=O	1%	9.5µM*	-1%	3%	0%	-23%
O=C(Cn1nnc2ccccc21)c1ccc(Br)cc1	10%	24µM*	30%	nt	?	nt
CCCS(=O)(=O)NCc1cn2cccc(C)c2n1	4%	-1%	-4%	20%	1%	1%
O=C(NC(=S)Nc1ccccn1)c1ccc([N+](=O)[O-])cc1	?	5.4µM*	2µM*	2.8µM*	1µM*	0%
CCCN(CCC)CCCNC(=O)C1CCC(CNS(=O)(=O)c2cccc3nsnc23)CC1 (stereo not drawn)	1%	5%	-1%	-1%	-3%	nt
COc1cccc2cc(/C(=N/O)c3ccc(Br)cc3)oc12	-1%	1%	1%	-27%	0%	2%
Cc1cc(Cl)c(OCCCN2CCCCC2)c(Br)c1	-9%	7%	-1%	-3%	-2%	-2%
O=C(OCc1nc2ccccc2s1)c1ccccc1O	?	8.5µM*	7%	-4%	24%	-17%
COc1ccc(N=C2S/C(=C\c3ccc(Cl)c([N+](=O)[O-])c3)C(=O)N2CCN(C)C)cc1	-5%	1%	-11%	nt	-4%	nt
O=C(Nc1ccc(S(=O)(=O)N2CCCC2)cc1)c1ccc(OCC2CCCO2)cc1 (stereo not drawn)	-9%	2%	-21%	-76%	-21%	-3%
CCOC(=O)c1sc(=NC(=O)CCSc2ccccc2)n(C)c1C	?	?	?	?	?	-2%
CCN1C(=O)c2cccc3c(S(=O)(=O)Nc4nc(C)cs4)ccc1c23	?	1%	-1%	13µM*	-2%	-3%
